# Measured values: the supplement of paper PMC10849652
# About 7,900 targets were measured; listed, in parts, are those with a hit and a random draw of the rest. About 0.6% of all pairs of compound and target were hits. A number with no mark means an inactive call.
# Experiments:
# Experiment in all cases: log2 fold change, soluble protein after heating vs DMSO (PISA); higher = thermal stabilisation; K562 cells, 10 uM, 30 min; active = over 0.2 and 3.5 SD of the protein, either way, in both replicates (recomputed)
# bafetinib = compound: Cc1ccc(NC(=O)c2ccc(CN3CC[C@H](N(C)C)C3)c(C(F)(F)F)c2)cc1Nc1nccc(-c2cncnc2)n1 [bafetinib]
# Outline: (§1)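 K562 cells at 2×10^6 cells/mL were treated for 30 min with 10 μM compound, and aliquots were heated for 3 min over 48°C-58°C before pooling. Extraction used PBS with 0.5% NP-40 at 4°C, and soluble protein was the supernatant after 21,000xg for 90 min, measured by TMTpro 16plex LC-MS/MS with channel sums equalised. Thermal stability values, relative to control samples and from duplicates, are log2 fold changes.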
# [1] = compound: Cc1cccc(CC(=O)N2CCc3c2ccc(-c2cn(C)c4ncnc(N)c24)c3F)n1
# Outline: as §1
# nilotinib = compound: Cc1cn(-c2cc(NC(=O)c3ccc(C)c(Nc4nccc(-c5cccnc5)n4)c3)cc(C(F)(F)F)c2)cn1 [nilotinib]
# Outline: as §1
# [2] = compound: Cc1nc(Nc2n[nH]c3c2CN(C(=O)N[C@H](CN(C)C)c2ccccc2)C3(C)C)c2sccc2n1
# Outline: as §1
# dasatinib = compound: Cc1nc(Nc2ncc(C(=O)Nc3c(C)cccc3Cl)s2)cc(N2CCN(CCO)CC2)n1 [dasatinib]
# Outline: as §1
# [3] = compound: Cc1ncc(-c2ccnc(Nc3ccc(S(C)(=O)=O)cc3)n2)n1C(C)C
# Outline: as §1
# [4] = compound: Cn1cc(-c2ccc3c(c2)CCN3C(=O)Cc2cccc(C(F)(F)F)c2)c2c(N)ncnc21
# Outline: as §1
# [5] = compound: Cn1cc(-c2ccc3nnc(C(F)(F)c4ccc5ncccc5c4)n3n2)cn1
# Outline: as §1
# tipifarnib = compound: Cn1cncc1[C@@](N)(c1ccc(Cl)cc1)c1ccc2c(c1)c(-c1cccc(Cl)c1)cc(=O)n2C [tipifarnib]
# Outline: as §1
# mubritinib = compound: FC(F)(F)c1ccc(/C=C/c2nc(COc3ccc(CCCCn4ccnn4)cc3)co2)cc1 [mubritinib]
# Outline: as §1
# [6] = compound: NC(=O)Nc1cc(-c2cccc(F)c2)sc1C(=O)N[C@H]1CCCNC1
# Outline: as §1
# [7] = compound: NC(=O)c1cnc(N[C@@H]2CCCC[C@@H]2N)nc1Nc1cccc(-n2nccn2)c1
# Outline: as §1
# [8] = compound: NC1(c2ccc(-c3nc4ccn5c(=O)[nH]nc5c4cc3-c3ccccc3)cc2)CCC1
# Outline: as §1
# [9] = compound: NCC(=O)Nc1ccc(-n2nc(C(F)(F)F)cc2-c2ccc3c(ccc4ccccc43)c2)cc1
# Outline: as §1
# entinostat = compound: Nc1ccccc1NC(=O)c1ccc(CNC(=O)OCc2cccnc2)cc1 [entinostat]
# Outline: as §1
# vorinostat = compound: O=C(CCCCCCC(=O)Nc1ccccc1)NO [vorinostat]
# Outline: as §1
# citarinostat = compound: O=C(CCCCCCNC(=O)c1cnc(N(c2ccccc2)c2ccccc2Cl)nc1)NO [citarinostat]
# Outline: as §1
# silmitasertib = compound: O=C(O)c1ccc2c(c1)nc(Nc1cccc(Cl)c1)c1ccncc12 [silmitasertib]
# Outline: as §1
# [10] = compound: O=C1NC(=O)C(c2cnc3ccccn23)=C1c1cn2c3c(cc(F)cc13)CN(C(=O)N1CCCCC1)CC2
# Outline: as §1
# [11] = compound: c1cc(OCCN2CCCCC2)cc(-c2n[nH]c3ccc(-c4nnc[nH]4)cc23)c1
# Outline: as §1
# Sequence of UniProt Q86YM7 (Q86YM7 whole entry, looked up): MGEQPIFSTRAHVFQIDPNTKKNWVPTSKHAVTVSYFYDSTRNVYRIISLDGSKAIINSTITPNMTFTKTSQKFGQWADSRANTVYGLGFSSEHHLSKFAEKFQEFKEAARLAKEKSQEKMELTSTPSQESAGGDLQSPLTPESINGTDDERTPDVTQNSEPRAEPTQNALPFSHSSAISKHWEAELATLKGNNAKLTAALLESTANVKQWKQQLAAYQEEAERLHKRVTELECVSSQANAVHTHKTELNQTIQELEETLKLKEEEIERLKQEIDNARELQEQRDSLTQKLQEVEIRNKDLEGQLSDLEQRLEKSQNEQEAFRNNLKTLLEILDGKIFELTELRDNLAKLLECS
# Sequence of UniProt Q9ULT8 (Q9ULT8 whole entry, looked up): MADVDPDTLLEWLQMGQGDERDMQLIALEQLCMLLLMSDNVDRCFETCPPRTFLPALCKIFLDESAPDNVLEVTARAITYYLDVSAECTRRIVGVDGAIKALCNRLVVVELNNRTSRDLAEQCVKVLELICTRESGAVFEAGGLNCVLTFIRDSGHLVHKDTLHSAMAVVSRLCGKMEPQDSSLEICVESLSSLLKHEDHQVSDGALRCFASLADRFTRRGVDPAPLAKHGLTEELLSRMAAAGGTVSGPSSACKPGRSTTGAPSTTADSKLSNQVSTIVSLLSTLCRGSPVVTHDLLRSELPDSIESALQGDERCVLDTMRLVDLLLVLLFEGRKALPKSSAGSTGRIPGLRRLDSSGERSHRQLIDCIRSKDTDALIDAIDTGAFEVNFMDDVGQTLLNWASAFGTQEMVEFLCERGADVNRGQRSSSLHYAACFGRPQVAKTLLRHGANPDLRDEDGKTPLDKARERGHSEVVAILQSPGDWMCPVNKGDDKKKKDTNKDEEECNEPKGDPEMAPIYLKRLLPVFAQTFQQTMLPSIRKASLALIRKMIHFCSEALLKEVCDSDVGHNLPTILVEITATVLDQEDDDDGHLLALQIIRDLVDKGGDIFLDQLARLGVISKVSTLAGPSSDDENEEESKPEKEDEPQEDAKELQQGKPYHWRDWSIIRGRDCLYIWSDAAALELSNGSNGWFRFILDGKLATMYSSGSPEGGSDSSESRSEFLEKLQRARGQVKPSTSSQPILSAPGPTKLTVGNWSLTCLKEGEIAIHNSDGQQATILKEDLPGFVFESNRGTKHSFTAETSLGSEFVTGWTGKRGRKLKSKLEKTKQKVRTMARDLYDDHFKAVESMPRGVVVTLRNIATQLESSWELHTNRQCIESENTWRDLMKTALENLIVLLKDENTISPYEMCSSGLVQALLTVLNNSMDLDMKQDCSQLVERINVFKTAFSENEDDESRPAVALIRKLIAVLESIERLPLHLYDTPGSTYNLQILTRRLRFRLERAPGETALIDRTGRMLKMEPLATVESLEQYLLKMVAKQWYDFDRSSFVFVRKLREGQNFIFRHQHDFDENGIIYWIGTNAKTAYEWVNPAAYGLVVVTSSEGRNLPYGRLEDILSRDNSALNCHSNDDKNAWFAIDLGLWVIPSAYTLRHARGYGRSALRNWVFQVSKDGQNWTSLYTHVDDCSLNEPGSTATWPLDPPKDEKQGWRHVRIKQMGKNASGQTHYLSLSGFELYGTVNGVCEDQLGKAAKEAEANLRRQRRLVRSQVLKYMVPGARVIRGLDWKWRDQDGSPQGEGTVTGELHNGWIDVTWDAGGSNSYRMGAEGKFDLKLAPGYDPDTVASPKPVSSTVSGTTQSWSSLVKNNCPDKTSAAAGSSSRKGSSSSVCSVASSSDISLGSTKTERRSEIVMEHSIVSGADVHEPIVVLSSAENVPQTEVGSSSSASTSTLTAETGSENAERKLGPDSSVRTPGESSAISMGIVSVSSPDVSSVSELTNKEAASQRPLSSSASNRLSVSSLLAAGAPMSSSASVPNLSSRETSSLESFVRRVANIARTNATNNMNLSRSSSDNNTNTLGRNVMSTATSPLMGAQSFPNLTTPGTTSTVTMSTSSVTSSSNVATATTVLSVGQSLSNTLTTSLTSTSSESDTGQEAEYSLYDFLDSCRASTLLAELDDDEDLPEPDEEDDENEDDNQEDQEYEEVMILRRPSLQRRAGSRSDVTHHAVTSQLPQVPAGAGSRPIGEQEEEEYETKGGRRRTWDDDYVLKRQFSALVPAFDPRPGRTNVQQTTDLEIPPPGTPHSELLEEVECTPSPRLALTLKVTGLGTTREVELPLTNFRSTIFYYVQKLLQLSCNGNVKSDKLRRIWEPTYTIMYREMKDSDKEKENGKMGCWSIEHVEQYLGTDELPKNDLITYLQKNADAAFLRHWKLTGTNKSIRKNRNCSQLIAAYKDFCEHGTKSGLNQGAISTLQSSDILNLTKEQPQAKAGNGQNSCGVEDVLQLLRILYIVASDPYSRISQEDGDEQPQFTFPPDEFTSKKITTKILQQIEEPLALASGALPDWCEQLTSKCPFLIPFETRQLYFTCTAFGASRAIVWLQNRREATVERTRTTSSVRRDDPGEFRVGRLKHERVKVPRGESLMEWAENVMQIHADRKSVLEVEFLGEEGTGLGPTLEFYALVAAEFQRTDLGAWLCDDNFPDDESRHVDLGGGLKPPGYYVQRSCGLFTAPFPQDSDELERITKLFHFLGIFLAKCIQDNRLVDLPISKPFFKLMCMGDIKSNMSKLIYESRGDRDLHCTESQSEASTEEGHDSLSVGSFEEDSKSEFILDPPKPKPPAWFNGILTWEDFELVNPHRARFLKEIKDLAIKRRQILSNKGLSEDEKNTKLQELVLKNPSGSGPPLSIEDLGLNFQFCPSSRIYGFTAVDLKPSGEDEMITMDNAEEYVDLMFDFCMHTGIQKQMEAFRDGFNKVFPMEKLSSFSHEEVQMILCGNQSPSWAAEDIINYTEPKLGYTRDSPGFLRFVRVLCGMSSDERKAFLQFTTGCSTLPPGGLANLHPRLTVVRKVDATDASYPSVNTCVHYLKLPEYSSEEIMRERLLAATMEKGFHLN
# Sequence of UniProt Q9P2H3 (Q9P2H3 whole entry, looked up): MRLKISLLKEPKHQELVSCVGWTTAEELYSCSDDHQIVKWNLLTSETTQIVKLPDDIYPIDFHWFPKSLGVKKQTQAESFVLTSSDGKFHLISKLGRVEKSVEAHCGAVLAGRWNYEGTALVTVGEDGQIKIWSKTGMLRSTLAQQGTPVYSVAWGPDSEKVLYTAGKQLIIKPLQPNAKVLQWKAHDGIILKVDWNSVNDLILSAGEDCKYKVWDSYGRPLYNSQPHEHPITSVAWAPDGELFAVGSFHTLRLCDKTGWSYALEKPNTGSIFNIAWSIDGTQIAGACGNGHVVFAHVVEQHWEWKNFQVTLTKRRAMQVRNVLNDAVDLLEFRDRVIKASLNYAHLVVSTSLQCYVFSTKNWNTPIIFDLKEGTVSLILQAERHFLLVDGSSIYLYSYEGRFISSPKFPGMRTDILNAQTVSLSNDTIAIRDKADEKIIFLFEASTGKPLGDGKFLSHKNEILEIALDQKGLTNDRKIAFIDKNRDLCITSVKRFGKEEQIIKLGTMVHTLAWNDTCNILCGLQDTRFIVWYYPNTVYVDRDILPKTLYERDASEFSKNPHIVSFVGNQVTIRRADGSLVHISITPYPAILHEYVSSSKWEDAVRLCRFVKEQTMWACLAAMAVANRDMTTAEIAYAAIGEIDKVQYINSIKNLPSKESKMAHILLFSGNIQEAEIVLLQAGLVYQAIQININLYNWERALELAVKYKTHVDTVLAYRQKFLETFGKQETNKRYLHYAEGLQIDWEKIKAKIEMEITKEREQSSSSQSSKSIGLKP
# Sequence of UniProt P30519 (P30519 whole entry, looked up): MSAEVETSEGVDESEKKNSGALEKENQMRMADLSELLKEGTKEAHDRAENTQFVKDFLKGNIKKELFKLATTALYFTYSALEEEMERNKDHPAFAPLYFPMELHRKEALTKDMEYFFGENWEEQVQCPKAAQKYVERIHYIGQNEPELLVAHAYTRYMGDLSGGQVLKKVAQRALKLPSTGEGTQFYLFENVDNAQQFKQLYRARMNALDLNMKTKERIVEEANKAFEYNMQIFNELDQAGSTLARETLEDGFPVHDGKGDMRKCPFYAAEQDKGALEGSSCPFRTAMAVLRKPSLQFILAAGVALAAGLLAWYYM
# Sequence of UniProt P07686 (P07686 whole entry, looked up): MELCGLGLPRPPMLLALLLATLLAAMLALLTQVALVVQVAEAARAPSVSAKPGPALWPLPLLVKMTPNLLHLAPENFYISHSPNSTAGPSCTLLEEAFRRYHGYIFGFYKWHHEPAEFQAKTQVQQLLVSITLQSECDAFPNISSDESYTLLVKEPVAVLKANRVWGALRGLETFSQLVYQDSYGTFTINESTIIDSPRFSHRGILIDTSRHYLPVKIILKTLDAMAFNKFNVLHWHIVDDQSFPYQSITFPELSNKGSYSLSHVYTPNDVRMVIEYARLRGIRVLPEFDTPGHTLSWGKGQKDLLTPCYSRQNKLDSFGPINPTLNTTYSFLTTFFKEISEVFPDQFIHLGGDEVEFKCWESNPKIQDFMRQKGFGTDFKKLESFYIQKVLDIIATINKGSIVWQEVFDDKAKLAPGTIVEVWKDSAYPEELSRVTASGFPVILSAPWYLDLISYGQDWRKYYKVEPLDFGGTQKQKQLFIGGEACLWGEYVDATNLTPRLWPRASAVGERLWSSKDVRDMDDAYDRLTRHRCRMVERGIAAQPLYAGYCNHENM
# Sequence of UniProt P46976 (P46976 whole entry, looked up): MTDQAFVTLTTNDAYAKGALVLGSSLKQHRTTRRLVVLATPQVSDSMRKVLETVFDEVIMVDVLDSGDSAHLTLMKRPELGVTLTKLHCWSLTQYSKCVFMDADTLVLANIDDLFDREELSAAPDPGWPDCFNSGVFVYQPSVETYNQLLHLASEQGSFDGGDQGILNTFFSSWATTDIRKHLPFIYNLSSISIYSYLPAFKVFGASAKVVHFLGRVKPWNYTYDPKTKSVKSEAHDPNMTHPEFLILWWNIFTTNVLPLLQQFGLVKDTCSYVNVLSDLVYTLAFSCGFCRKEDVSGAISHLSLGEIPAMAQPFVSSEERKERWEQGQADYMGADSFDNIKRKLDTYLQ
Target,log2 fold change (bafetinib),log2 fold change [1],log2 fold change (nilotinib),log2 fold change [2],log2 fold change (dasatinib),log2 fold change [3],log2 fold change [4],log2 fold change [5],log2 fold change (tipifarnib),log2 fold change (mubritinib),log2 fold change [6],log2 fold change [7],log2 fold change [8],log2 fold change [9],log2 fold change (entinostat),log2 fold change (vorinostat),log2 fold change (citarinostat),log2 fold change (silmitasertib),log2 fold change [10],log2 fold change [11]
HMOX2 (UniProt P30519),0.006,0.048,0.002,-0.08,-0.141,-0.006,0.067,0.003,0.27 (active),0.062,-0.022,-0.028,-0.094,-0.026,0.018,0.029,0.023,0,0.013,-0.03
FUBP3 (UniProt Q96I24),-0.035,0.009,-0.051,0.035,-0.024,0.167,-0.059,-0.045,0.014,-0.052,-0.023,0.024,-0.048,-0.011,0.003,0.062,-0.005,0.045,0.186,0.006
GYG1 (UniProt P46976),0.237,0.035,0.635 (active),-0.012,0.052,-0.297,-0.06,-0.11,-0.009,-0.104,0.012,-0.017,0.075,0.134,-0.019,-0.056,-0.011,0.049,0.037,-0.057
HNRNPH2 (UniProt P55795),0.056,0.006,-0.09,-0.231,-0.061,-0.103,-0.021,0.041,-0.236,-0.115,-0.073,-0.03,-0.124,-0.077,0.016,0.114,0.06,0.031,-0.007,-0.086
HEXB (UniProt P07686),-0.468 (active),-0.04,0.002,0.032,0.039,-0.024,0.021,0.01,0.026,0.008,0.003,-0.051,-0.145,-0.034,0.004,-0.042,0.033,0.007,-0.034,-0.003
IFT80 isoform 3 (UniProt Q9P2H3),-0.127,0.077,-0.059,-0.02,-0.148,0.114,0.036,0.039,-0.07,0.17,0.027,0.031,-0.081,0.003,-0.005,0.04,0.011,-0.085,-0.086,-0.093
HECTD1 (UniProt Q9ULT8),0.025,0.029,-0.111,-0.141,-0.104,-0.022,-0.058,-0.032,-0.088,-0.144,-0.036,-0.087,-0.017,-0.01,0.042,0.06,0.123,0.075,-0.027,-0.17
GEMIN5 (UniProt Q8TEQ6),0.015,0.065,-0.046,-0.315 (active),-0.099,-0.127,0.006,-0.021,-0.049,0.043,-0.011,-0.018,-0.133,-0.015,0.029,-0.046,-0.065,0.009,-0.057,-0.034
H2AFX (UniProt P16104),0.103,-0.198,-0.041,-0.025,0.283,-0.012,-0.439,-0.146,0.074,-0.111,0.054,0.245,0.441,0.041,0.132,0.216,-0.035,0.08,0.077,-0.083
HOMER1 (UniProt Q86YM7),-0.016,-0.002,-0.02,0.046,-0.054,-0.008,0.003,0.117,-0.031,0.089,0.058,0.007,-0.014,0.032,0.049,0.059,0.013,0.119,0.013,0.024
GSTM4 (UniProt Q03013),0.021,0.002,0.001,0.088,0,-0.018,0.026,-0.141,-0.023,-0.08,-0.071,-0.046,-0.121,0.023,-0.068,-0.013,-0.079,0.137,0.151,0.199
GLYR1 (UniProt Q49A26),0.109,-0.015,0.082,0.068,0.067,-0.004,-0.004,-0.01,0.054,0.024,-0.023,0.034,-0.032,0.112,-0.049,0.027,0.011,-0.015,-0.009,-0.135
GALNT1 (UniProt Q10472),-0.053,-0.065,-0.059,0.014,0.014,0.142,0.1,-0.093,0.019,0.029,-0.016,-0.012,-0.068,-0.016,-0.027,0.067,0.011,-0.007,-0.121,0.046
IGF2BP2 (UniProt Q9Y6M1),0.121,0.004,-0.058,-0.018,0.038,-0.039,-0.228,-0.191,0.069,-0.071,0.014,-0.051,0.237,0.045,0.015,0.128,-0.178,0.16,0.155,-0.208
HNRNPUL1 (UniProt Q9BUJ2),-0.011,-0.069,-0.032,-0.008,-0.061,0.041,-0.03,-0.007,0.059,-0.231 (active),-0.059,0.028,-0.081,-0.059,-0.012,0.03,0.002,0.034,0.08,-0.046
FBXO3 (UniProt Q9UK99),-0.052,0.06,-0.031,-0.024,-0.054,-0.006,0.041,-0.035,-0.007,0.055,-0.034,-0.013,-0.202,-0.013,-0.039,0.011,0.016,-0.003,0.001,-0.12
